Compounds with a hit are over-represented: about 8.7% of the library has one in this group of screens.
Sfp PPTase inh: inhibitors of Bacillus subtilis Sfp phosphopantetheinyl transferase. Biochemical Sfp PPTase activity, qHTS. Potency, µM, actives largely listed as inhibitors. 310,000 compounds, 3.5% hits. AID 1490;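 also: the enzyme is Sfp with the accession as filed and its product quenches rhodamine fluorescence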
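Compounds were incubated with enzyme (final 15 nM) for 15 min at room temperature before substrate addition started the reaction. Fluorescence at 525 nm excitation, 598 nm emission was recorded immediately and after 30 minutes.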
BAZ2B block: blocks human BAZ2B; Q9UIF8; Potency, µM (doses to about 114 µM), hits mostly inhibitors; AlphaScreen BAZ2B-H3K14Ac peptide displacement; 360,000 compounds, 4.4% hits; AID 504333; also: nearly all actives have a fitted effect of over 60% in size
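Protein-peptide AlphaScreen: BAZ2B 50 nM, b-H3K14Ac 50 nM, 1x PBS pH 7.4 + 0.01% Tween-20. Preincubation 30 min RT; cpd 30 min RT (top 110 uM); beads 20 min RT, light-protected.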
G9a block: G9a (human) methyltransferase inhibition. Q96KQ7. G9a H3K9 monomethylation, AlphaScreen, 2 h. Potency, µM (highest dose often 102 µM), most hits filed as inhibitors. 350,000 compounds, 8.8% hits. AID 504332; also: nearly all actives have a fitted effect of over 75% in size
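AlphaScreen read-out: biotin-H3K9 peptide (500 nM) methylation by 20 nM enzyme with 20 uM SAM, 2 h at room temperature after 15 min compound preincubation; anti-monomethyl H3K9 antibody plus donor/acceptor beads, 10 min dark.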
12-LOX inh: ALOX12 (human) lipoxygenase inhibition | purified 12hLO, xylenol orange hydroperoxide absorbance | Potency, µM (doses to about 108 µM), hits mostly inhibitors | 580,000 compounds, 1.1% hits | AID 1671190
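Purified human 12hLO (150 nM final) in 25 mM Hepes, 0.01% Triton X-100, pH 7.0 was preincubated 15 min at room temperature with compound. Then 40 uM arachidonic acid was added, 30 min. Hydroperoxide was read by Fe-XO absorbance ratio 573/405 nm.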
JMJD2A Tudor: inhibitors of human JMJD2A Tudor domain. AID 504339. 390,000 compounds, 4.4% hits. O75164. AlphaScreen JMJD2A-Tudor / H3K4me3 peptide binding. Potency, µM (top dose mostly 114 µM), usual class: inhibitors; also: nearly all actives have a fitted effect of over 50% in size
Target sequence (O75164 whole entry, looked up, the tested form may be a part): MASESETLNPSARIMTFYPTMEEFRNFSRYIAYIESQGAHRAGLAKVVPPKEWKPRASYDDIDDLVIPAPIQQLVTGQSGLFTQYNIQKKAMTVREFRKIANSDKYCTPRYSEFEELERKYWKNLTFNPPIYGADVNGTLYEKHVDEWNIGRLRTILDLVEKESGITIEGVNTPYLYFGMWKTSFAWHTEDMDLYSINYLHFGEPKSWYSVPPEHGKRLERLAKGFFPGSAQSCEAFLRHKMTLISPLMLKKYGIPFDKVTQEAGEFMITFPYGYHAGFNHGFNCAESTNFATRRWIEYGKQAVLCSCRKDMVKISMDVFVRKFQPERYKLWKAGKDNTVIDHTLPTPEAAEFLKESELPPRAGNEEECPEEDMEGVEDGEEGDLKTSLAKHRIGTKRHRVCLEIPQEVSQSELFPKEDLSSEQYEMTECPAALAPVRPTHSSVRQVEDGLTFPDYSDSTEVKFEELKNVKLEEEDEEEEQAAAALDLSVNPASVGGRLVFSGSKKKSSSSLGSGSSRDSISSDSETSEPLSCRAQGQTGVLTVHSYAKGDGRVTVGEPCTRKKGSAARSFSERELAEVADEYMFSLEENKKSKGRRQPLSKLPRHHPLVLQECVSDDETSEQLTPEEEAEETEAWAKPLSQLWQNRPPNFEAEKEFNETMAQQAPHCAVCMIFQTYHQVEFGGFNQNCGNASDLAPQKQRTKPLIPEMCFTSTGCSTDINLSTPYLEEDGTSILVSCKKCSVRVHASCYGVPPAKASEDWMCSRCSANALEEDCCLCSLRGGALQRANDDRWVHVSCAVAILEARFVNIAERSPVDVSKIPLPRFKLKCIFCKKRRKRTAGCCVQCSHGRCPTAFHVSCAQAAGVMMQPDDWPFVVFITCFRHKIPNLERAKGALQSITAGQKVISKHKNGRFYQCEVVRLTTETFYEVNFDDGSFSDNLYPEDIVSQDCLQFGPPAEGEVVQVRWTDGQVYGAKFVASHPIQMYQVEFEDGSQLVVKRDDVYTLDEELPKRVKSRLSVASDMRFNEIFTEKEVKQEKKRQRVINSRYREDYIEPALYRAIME
HP1b chromo inh: blocks HP1-beta chromodomain binding to methylated histone tails; 390,000 compounds, 0.56% hits; Potency, µM (top dose mostly 114 µM), usual class: inhibitors; AID 540317; AlphaScreen HP1-beta / biotin-H3K9me3 peptide binding; also: nearly all actives have a fitted effect of over 70% in size
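AlphaScreen: HP1-beta (50 nM) preformed 30 min with biotin-H3(1-18)K9me3 peptide (50 nM) in PBS pH 7.4, 0.01% Tween-20. Compound added for 30 min at RT, then streptavidin donor/nickel chelate acceptor beads (10 ug/mL) for 30 min.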
Numbers stand for hits; i = inactive; ? = inconclusive; nt = no result given; [ ] = another dose, or the depositor's remark. Calls follow the shape of the dose curve; as a rule, active = well fitted curve in the direction sought with a large enough effect; inconclusive = small, poorly fitted or top-dose-only effect, or another doubt; inactive = no such curve, though single readings can be large; an effect the other way counts as inactive or inconclusive.

SMILES | Sfp PPTase inh | BAZ2B block | G9a block | 12-LOX inh | JMJD2A Tudor | HP1b chromo inh
CN1CCc2nc(SCC(=O)Nc3ccc(OC(F)(F)F)cc3)c(C#N)c(-c3cccs3)c2C1 | 50µM | i | i | ? | ? | i
O=C/C(=C\Nc1ccc(S(=O)(=O)CCO)cc1)c1nc2cc(Cl)ccc2o1 | i | i | 50µM | i | i | i
Cc1ccccc1-c1nc2scc(CCNC(=O)C(=O)Nc3ccc4c(c3)OCCO4)n2n1 | nt | nt | nt | i | nt | nt
CCOc1ccc2nc(SCC(=O)NC(=O)NCc3ccco3)sc2c1 | i | i | ? | i | i | i
NC(=O)c1ccc(SCC(=O)OCC(=O)NC2CCCCCCC2)c([N+](=O)[O-])c1 | nt | i | ? | ? | ? | ?
O=C(Nc1ccnn1C1CCN(C/C=C/c2ccccc2)CC1)C1CCCC1 | i | ? | nt | i | i | i
COc1cc(NS(=O)(=O)c2cccc3nsnc23)cc(OC)c1 | i | 56µM | 2µM | ? | 45µM | i
CC(=O)Oc1ccc2nc(-c3ccco3)oc(=O)c2c1 | i | i | i | ? | 28.2µM | i
Cn1ccc(C(=O)NC(=S)Nc2ccc([N+](=O)[O-])cc2O)n1 | ? | i | 25µM | i | i | i
Cc1ccc(NC(=O)c2sc3nc(CCl)[nH]c(=O)c3c2C)c(C)c1 | i | i | 35.5µM | i | i | i
COc1ccccc1CN1CCN(Cc2ccco2)CC1 | ? | 25µM | 45µM | ? | 4µM | ?
COc1ccc(S(=O)(=O)Nc2c(F)cccc2F)cc1 | i | i | i | i | 25µM | 50µM
Cc1ccc(Cn2c(=N)n(CC(O)COc3ccccc3)c3ccccc32)cc1 (stereo unspecified) | 22.4µM | i | ? | ? | i | i
COc1cccc(OC)c1C(=O)Nc1nnc(-c2cccs2)s1 | i | i | nt | i | i | i
Cc1ccc(S(=O)(=O)c2nc(-c3cccs3)oc2SCC(N)=O)cc1 | i | i | ? | ? | i | i
CO[C@H]1C(=O)N(C(C)C)[C@H]1C1CCN(S(=O)(=O)Cc2ccccc2)CC1 | nt | nt | nt | i | nt | nt
COc1cc2c(cc1OC)C(C)N(CC(=O)Nc1ccc(C)cc1)CC2 (stereo unspecified) | nt | nt | nt | i | nt | nt
CCC(=O)N1CCc2cc(Br)cc(S(=O)(=O)NCc3ccco3)c21 | i | i | 45µM | nt | i | i
CCc1ccc(NC(=O)c2nc(S(=O)(=O)Cc3ccccc3)ncc2Cl)cc1 | i | i | ? | i | nt | nt
CC(=O)Oc1ccc(N2C(=O)C3C4C=CC(O4)C3C2=O)cc1 (stereo unspecified) | 35.5µM | i | 3.55µM | i | ? | ?
Cc1ccc(Cl)cc1NC(=O)c1ccccc1-c1ccccc1 | nt | nt | nt | i | nt | nt
O=c1cc(CN2CCN(c3ccccc3)CC2)nc2scc(-c3ccccc3)n12 | i | ? | i | i | i | i
Cc1ccc(C(=O)CCC(=O)Nc2ncccc2O)cc1 | nt | 79µM | i | i | ? | i
COc1cc(/C=C(\C#N)c2nnc(N3CCOCC3)n2-c2ccccc2)ccc1O | i | i | ? | i | i | i
COc1cccc(/C=N/NC(=S)Nc2cccc(C(=O)O)c2)c1O | i | nt | 40µM | ? | 16µM | i
SMILES | Sfp PPTase inh | BAZ2B block | G9a block | 12-LOX inh | JMJD2A Tudor | HP1b chromo inh
S=c1[nH]nc(-c2ccc(Br)cc2)n1-c1ccc(Br)cc1 | i | i | 8.9µM | ? | i | i
CN(C)CC(C)(C)CNC(=S)NCc1ccc2c(c1)OCO2 | ? | 45µM | 8.9µM | ? | ? | ?
O=C(NC(=S)NNC(=O)c1cccs1)c1ccccc1 | i | i | 8.91µM | ? | i | i
O=C(O)c1cc(N/N=C2/CC(c3ccccc3)Oc3ccccc32)ccc1Cl (stereo unspecified) | i | i | 11.2µM | ? | ? | i
CS(=O)(=O)N1N=C(c2ccco2)CC1c1ccc(Cl)cc1 (stereo unspecified) | i | i | 50µM | ? | i | i
O=S(=O)(Cc1ccccc1)NCc1ccccn1 | i | i | ? | ? | 3.5µM | i
Cc1ccc2c(c1)c(=O)c1c3n2CCN(C(=O)CCl)C3CC1 (stereo unspecified) | 79.4µM | 39.8µM | 11.2µM | i | ? | i
CC(C)(C)OC(=O)N1CCCC1C(=O)O (stereo unspecified) | i | i | i | i | i | i
CNC(=S)Nc1ccc(OC(F)(F)F)cc1 | i | ? | i | i | i | i
Cc1cc(CNC(=O)c2ccc(C)c([N+](=O)[O-])c2)c2ccccc2n1 | i | i | 35µM | i | i | i
NNC(=O)C(=O)Nc1ccc(O)cc1 | i | i | 15.8µM | i | i | i
CCOc1ccccc1C(=O)N1CC2CC(C1)[C@H]1CCCC(=O)N1C2 (stereo partly specified) | nt | nt | nt | i | nt | nt
CC(=O)c1ccc(NC(=O)c2cccc(N3C(=O)c4ccccc4C3=O)c2)cc1 | i | i | 79.4µM | nt | i | i
C/C=C/c1ccc(OCCCNC2CCCC2)c(OC)c1 | ? | ? | ? | i | 7.94µM | ?
CC(C)Cn1cc(NC(=O)NCc2ccc(Cl)cc2)c2ccccc2c1=O | nt | i | ? | i | 39.8µM | i
CSc1cccc(NC(=O)C(C)SC)c1 (stereo unspecified) | nt | nt | nt | i | nt | nt
COc1ccc(CNc2oc(/C=C/c3ccc(F)cc3)nc2C#N)cc1 | nt | nt | nt | i | nt | nt
CN(C)S(=O)(=O)c1cccc(NC(=O)COC(=O)/C=C/c2ccco2)c1 | i | ? | ? | i | ? | ?
Cc1ccc(-n2cccc2C(=O)NS(=O)(=O)c2ccc(C)cc2)cc1 | i | i | i | ? | i | i
CCc1nnc(NS(=O)(=O)c2ccc(NC(=S)NC(=O)c3ccc(OC)cc3)cc2)s1 | i | i | ? | 8.9µM | i | i
O=C(NCNC(=O)c1ccccc1)c1ccccc1 | i | i | i | i | i | i
COc1ccccc1NCCC(=O)O | i | i | i | ? | i[11.4 µM] | i
COc1ccc(-c2cccc(NC(=O)c3ccco3)c2)nn1 | nt | i | 50.1µM | i | i | i
CCN1CCCc2cc(CN(CCN3CCOCC3)C(=S)Nc3cc(F)cc(F)c3)ccc21 | i | 10µM | 16µM | i | 35µM | ?
Cc1ccc2oc(C(=O)N(C)Cc3ccon3)c(C)c2c1 | i | i | i | i | i | i
SMILES | Sfp PPTase inh | BAZ2B block | G9a block | 12-LOX inh | JMJD2A Tudor | HP1b chromo inh
COc1ccc2cc(C3CC(c4ccco4)=NN3S(C)(=O)=O)c(Cl)nc2c1 (stereo unspecified) | 50µM | ? | nt | 35µM | i | ?
Fc1ccc(-n2cc(-c3ccccc3)c3c(=S)nc[nH]c32)cc1 | i | ? | i | ? | ? | i
Cc1cc(C(=O)NCc2ccco2)c2cc(F)ccc2n1 | i | i | i | i | i | i
O=C1NC2(CCN(C(=O)c3cccnc3)CC2)COc2ccccc21 | nt | nt | nt | i | nt | nt
CCN(C(=O)Cn1nc(C)c2ccccc2c1=O)c1nc2ccccc2s1 | nt | nt | nt | i | nt | nt
NCCCCCCCCCCN | nt | nt | i | nt | nt | nt

Screening data: PubChem BioAssay, National Center for Advancing Translational Sciences (NCATS)
